AC50 and outcome data for 4 compounds are collected here from PubChem BioAssay (EPA / NIEHS).

Conditions in all cases: mRNA level, 48 h; actives raise or lower the signal
Read-out in experiment [1]: Peroxisomal acyl-coenzyme A oxidase 1 (ACOX1) gene, ACOX1 (gene 51)
Briefly: LTEA_HepaRG_ACOX1: Life Technologies and Expression Analysis (LTEA) Assay for Peroxisomal acyl-coenzyme A oxidase 1 (ACOX1) gene using HepaRG (AID 2283467). In a few lines: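 HepaRG cells, plated 48 h then switched to serum-free induction medium, were exposed in duplicate for 48 h to 8-point half-log concentrations up to 100 uM in 0.5% DMSO. ACOX1 mRNA was measured by qRT-PCR, normalized to ACTB/GAPDH/POLR2A, and fitted bidirectionally versus DMSO.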

Read-out in experiment [2]: Alkaline Phosphatase, Placental (ALPP) gene, ALPP (gene 250)
In words: LTEA_HepaRG_ALPP: Life Technologies and Expression Analysis (LTEA) Assay for Alkaline Phosphatase, Placental (ALPP) gene using HepaRG (AID 2283468). In a few lines: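 HepaRG cells plated 48 h, then exposed in duplicate for 48 h in serum-free induction medium to 8-point half-log series from 100 uM in 0.5% DMSO. ALPP mRNA by TaqMan qRT-PCR, normalized to ACTB/GAPDH/POLR2A; bidirectional fit versus DMSO.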

Read-out in experiment [3]: Bcl-2 (BAD) gene, BAD (gene 572)
Briefly: LTEA_HepaRG_BAD: Life Technologies and Expression Analysis (LTEA) Assay for Bcl-2 (BAD) gene using HepaRG (AID 2283469). In a few lines:
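Differentiated HepaRG cells were exposed in duplicate in 0.5% DMSO for 48 h to eight-point half-log concentrations up to 100 uM. BAD mRNA was measured by Fluidigm TaqMan qRT-PCR, normalized to ACTB, GAPDH and POLR2A, and fitted bidirectionally against DMSO.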

Read-out in experiment [4]: Bcl-2 (BAX) gene, BAX (gene 581)
Briefly: LTEA_HepaRG_BAX: Life Technologies and Expression Analysis (LTEA) Assay for Bcl-2 (BAX) gene using HepaRG (AID 2283470). In a few lines:
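HepaRG (human liver), 48 h exposure, duplicate wells. 8-pt curve, half-log from 100 uM, 0.5% DMSO. BAX transcript by TaqMan qRT-PCR; ACTB/GAPDH/POLR2A normalization; gain or loss vs DMSO baseline.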

Read-out in experiment [5]: adenosine kinase (ADK) gene, ADK (gene 132)
Briefly: LTEA_HepaRG_ADK: Life Technologies and Expression Analysis (LTEA) Assay for adenosine kinase (ADK) gene using HepaRG (AID 2283471). In outline: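 HepaRG (human liver), 48 h chemical exposure, 8-pt half-log series, top 100 uM, 0.5% DMSO vehicle. Readout: ADK mRNA by qRT-PCR vs housekeeping genes; bidirectional curve fit relative to DMSO baseline.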

Read-out in experiment [6]: Alpha-fetoprotein (AFP) gene, AFP (gene 174)
In words: LTEA_HepaRG_AFP: Life Technologies and Expression Analysis (LTEA) Assay for Alpha-fetoprotein (AFP) gene using HepaRG (AID 2283472). In a few lines:
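HepaRG, single lot; 48 h post-plating -> serum-free induction medium; cpd 8-pt, 100 uM top, half-log, 0.5% DMSO, duplicate, 48 h. RNA -> qRT-PCR AFP, norm ACTB/GAPDH/POLR2A. Bidirectional fit vs DMSO.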

Read-out in experiment [7]: Apoptosis regulator Bcl-2 (Homo sapiens) (UniProt P10415)
Briefly: LTEA_HepaRG_BCL2: Life Technologies and Expression Analysis (LTEA) Assay for Bcl-2 gene using HepaRG (AID 2283475). In a few lines: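 HepaRG, plated 48 h then switched to serum-free induction medium; dosed 48 h, 8 conc. (max 100 uM, half-log steps), duplicate, 0.5% DMSO. Lysis in RLT, RNA isolated, TaqMan qRT-PCR for BCL2; ACTB/GAPDH/POLR2A normalisation; bidirectional fit vs DMSO.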

Read-out in experiment [8]: Bcl-2 (BID) gene, BID (gene 637)
Briefly: LTEA_HepaRG_BID: Life Technologies and Expression Analysis (LTEA) Assay for Bcl-2 (BID) gene using HepaRG (AID 2283476). In outline:
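Transcript levels of BID, measured by qRT-PCR and normalized to three housekeeping genes, were fitted bidirectionally against DMSO controls. Cells were HepaRG, dosed 48 h at up to 100 uM.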

Read-out in the next experiment: Caspase-3 (Homo sapiens) (UniProt P42574)
Briefly: LTEA_HepaRG_CASP3: Life Technologies and Expression Analysis (LTEA) Assay for cysteine-aspartic acid protease (CASP3) using HepaRG (AID 2283477). In a few lines: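 Differentiated HepaRG cells, plated 48 h, were treated in duplicate in serum-free induction medium for 48 h with eight half-log concentrations up to 100 uM in 0.5% DMSO. CASP3 mRNA measured by qRT-PCR, normalized to ACTB, GAPDH, POLR2A.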

Read-out in experiment [9]: Cytochrome P450 (CYP24A1), CYP24A1 (gene 1591)
Briefly: LTEA_HepaRG_CYP24A1: Life Technologies and Expression Analysis (LTEA) Assay for Cytochrome P450 (CYP24A1) using HepaRG (AID 2283478). In a few lines: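 HepaRG cells plated 48 h, then exposed in duplicate in serum-free induction medium for 48 h to 8-point half-log series from 100 uM in 0.5% DMSO. CYP24A1 mRNA by Fluidigm qRT-PCR, normalized to ACTB, GAPDH, POLR2A; bidirectional fit versus DMSO.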

Read-out in experiment [10]: Cytochrome P450 (CYP1A2), CYP1A2 (gene 1544)
Briefly: LTEA_HepaRG_CYP1A2: Life Technologies and Expression Analysis (LTEA) Assay for Cytochrome P450 (CYP1A2) using HepaRG (AID 2283479). In a few lines:
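Differentiated human HepaRG cells in serum-free induction medium exposed 48 hours in duplicate to 8 half-log concentrations from 100 uM, 0.5% DMSO. CYP1A2 mRNA quantified by qRT-PCR, normalized to ACTB, GAPDH and POLR2A; bidirectional fitting versus DMSO.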

Read-out in experiment [11]: cysteine-aspartic acid protease (CASP8), CASP8 (gene 841)
In words: LTEA_HepaRG_CASP8: Life Technologies and Expression Analysis (LTEA) Assay for cysteine-aspartic acid protease (CASP8) using HepaRG (AID 2283480). In a few lines:
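Differentiated HepaRG cells in serum-free induction medium, 48 h exposure, eight-point half-log series from 100 uM in 0.5% DMSO, duplicates. CASP8 mRNA by qRT-PCR, normalized to ACTB, GAPDH, POLR2A; bidirectional fit versus DMSO.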

Read-out in experiment [12]: Cytochrome P450 (CYP2B6), CYP2B6 (gene 1555)
In words: LTEA_HepaRG_CYP2B6: Life Technologies and Expression Analysis (LTEA) Assay for Cytochrome P450 (CYP2B6) using HepaRG (AID 2283481). In a few lines: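 Differentiated human HepaRG cells in serum-free induction medium, dosed in duplicate for 48 h over 8 half-log concentrations topping at 100 uM (0.5% DMSO). CYP2B6 mRNA measured by TaqMan qRT-PCR, normalized to ACTB, GAPDH, POLR2A; bidirectional fit versus DMSO.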

Read-out in experiment [13]: Cytochrome P450 2C19 (Homo sapiens) (UniProt P33261)
Briefly: LTEA_HepaRG_CYP2C19: Life Technologies and Expression Analysis (LTEA) Assay for CYP2C19 using HepaRG (AID 2283482). In a few lines: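 Differentiated HepaRG cells in serum-free induction medium exposed 48 h in duplicate, 8 concentrations from 100 uM by half-log steps in 0.5% DMSO. CYP2C19 mRNA measured by TaqMan qRT-PCR, normalized to ACTB, GAPDH, POLR2A. Bidirectional fit versus DMSO.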

Read-out in a further experiment: CYP2C8 (gene 1558)
In words: LTEA_HepaRG_CYP2C8: Life Technologies and Expression Analysis (LTEA) Assay for CYP2C8 using HepaRG (AID 2283483). In outline: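 Differentiated HepaRG cells in serum-free induction medium exposed 48 h in duplicate to 8 half-log concentrations from 100 uM in 0.5% DMSO. CYP2C8 mRNA by qRT-PCR normalized to ACTB, GAPDH, POLR2A; bidirectional fit versus DMSO.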

Read-out in another experiment: CYP2C9 (gene 1559)
Briefly: LTEA_HepaRG_CYP2C9: Life Technologies and Expression Analysis (LTEA) Assay for CYP2C9 using HepaRG (AID 2283484). In a few lines:
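Differentiated human HepaRG cells in serum-free induction medium were exposed 48 h to chemicals in 8-point half-log series from 100 uM (0.5% DMSO), in duplicate. CYP2C9 mRNA was measured by qRT-PCR, normalized to ACTB/GAPDH/POLR2A, with bidirectional fitting versus DMSO.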

Calls of active or inactive are those of the source. Rule for the calls: active = hit-call score of the fitted dose curve at least 0.9, where 1 is the maximum; inactive = score below 0.9.

Cytochrome P450 2C19 (Homo sapiens), sequence (P33261 whole entry, looked up): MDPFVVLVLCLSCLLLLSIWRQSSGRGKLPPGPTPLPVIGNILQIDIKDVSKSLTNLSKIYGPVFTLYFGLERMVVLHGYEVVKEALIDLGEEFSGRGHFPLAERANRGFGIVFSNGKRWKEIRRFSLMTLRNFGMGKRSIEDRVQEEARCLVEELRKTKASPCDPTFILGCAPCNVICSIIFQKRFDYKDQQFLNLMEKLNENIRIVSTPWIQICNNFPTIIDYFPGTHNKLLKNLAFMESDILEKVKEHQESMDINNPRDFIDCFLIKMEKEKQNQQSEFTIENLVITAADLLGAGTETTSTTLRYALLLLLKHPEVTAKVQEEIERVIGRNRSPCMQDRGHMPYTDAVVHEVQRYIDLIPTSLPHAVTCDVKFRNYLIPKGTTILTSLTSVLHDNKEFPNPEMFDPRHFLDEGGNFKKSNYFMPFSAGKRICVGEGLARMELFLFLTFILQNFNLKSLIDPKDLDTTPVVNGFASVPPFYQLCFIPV
Apoptosis regulator Bcl-2 (Homo sapiens), sequence (P10415 whole entry, looked up): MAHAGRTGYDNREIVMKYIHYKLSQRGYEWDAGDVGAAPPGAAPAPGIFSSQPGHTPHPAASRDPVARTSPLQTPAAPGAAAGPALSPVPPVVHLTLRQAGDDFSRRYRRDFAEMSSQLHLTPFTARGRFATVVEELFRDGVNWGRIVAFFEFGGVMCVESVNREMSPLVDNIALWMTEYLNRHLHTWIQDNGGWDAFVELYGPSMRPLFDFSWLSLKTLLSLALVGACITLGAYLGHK
Caspase-3 (Homo sapiens), sequence (P42574 whole entry, looked up): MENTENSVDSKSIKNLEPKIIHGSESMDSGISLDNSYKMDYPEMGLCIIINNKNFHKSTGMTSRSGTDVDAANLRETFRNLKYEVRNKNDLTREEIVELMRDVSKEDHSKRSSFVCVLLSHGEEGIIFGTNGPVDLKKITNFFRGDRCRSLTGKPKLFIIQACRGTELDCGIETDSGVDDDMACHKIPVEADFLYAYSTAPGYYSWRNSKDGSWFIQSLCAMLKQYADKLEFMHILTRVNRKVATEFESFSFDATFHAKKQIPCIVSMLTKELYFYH

In general, AC50 refers to the midpoint of the concentration-response curve, whichever way the signal moves. Consider `N#Cc1nn(-c2c(Cl)cc(C(F)(F)F)cc2Cl)c(N)c1S(=O)C(F)(F)F` (stereo not drawn), for which the concentration at half-maximal activity (AC50) in experiment [1] is 50.2 µM (active); in experiment [2], 11.5 µM (active); in [4] it was 32.6 µM (active); in [6] it was 15.9 µM (active); in experiment [7] it was 34.6 µM (active); in experiment [10] it was 58.3 µM (active). Further, the AC50 in experiment [12] was 28.9 µM (active); in [13], 29.9 µM (active); with CYP2C8 (gene 1558), 33 µM (active); with CYP2C9 (gene 1559) it was 34.9 µM (active). Also, the outcome (in experiment [3]; in experiment [5]; in experiment [8]; with Caspase-3 (Homo sapiens); in experiment [9]; in [11]) was inactive.

On to `CC(C)Oc1cc(-n2nc(C(C)(C)C)oc2=O)c(Cl)cc1Cl`, for which the AC50 in experiment [1] was 19.8 µM (active); in experiment [2], 69.8 µM (active); in [6], 47.2 µM (active); in experiment [7] it was 81.1 µM (active); in experiment [12] it was 90.5 µM (active); in experiment [13], 1.44 µM (active). Besides, the half-maximal activity concentration (AC50) was 86.3 µM (active) with CYP2C8 (gene 1558) and 82.3 µM (active) in the experiment with CYP2C9 (gene 1559). In addition, the compound was classed as inactive (in experiment [3]; in [4]; in experiment [5]; in [8]; in the experiment with Caspase-3 (Homo sapiens); in experiment [9]). Also, the compound was called inactive in experiment [11].

For the compound `Cc1cc(Cl)ccc1OCC(=O)O`, the AC50 in experiment [1] is 34.3 µM (active); in [10] it was 50 µM (active); in experiment [12], 25.5 µM (active); in [13], 24.3 µM (active); with CYP2C8 (gene 1558), 19.9 µM (active). Further, the compound was called inactive in [2], in [3], in [4], in [5], in experiment [6] and in experiment [7]. Besides, the outcome (in experiment [8]; in the experiment with Caspase-3 (Homo sapiens); in experiment [9]; in experiment [11]; in the experiment with CYP2C9 (gene 1559)) was inactive.

As for `CCON=C(CC)C1=C(O)CC(c2c(C)cc(C)cc2C)CC1=O` (stereo not drawn), the compound was classed as inactive in experiment [1], in [2], in experiment [3], in [4], in experiment [5] and in experiment [6]. The call (in [7]; in experiment [8]; in the experiment with Caspase-3 (Homo sapiens); in experiment [9]; in [10]; in experiment [11]) was inactive. Also, in the experiment with CYP2C9 (gene 1559), the compound was called inactive. Also, the AC50 is 29.5 µM (active) in experiment [12], 23.5 µM (active) in experiment [13] and 50 µM (active) with CYP2C8 (gene 1558).
